Test results from ChEMBL document CHEMBL3988442, “University of Dundee, Small-Polar-MMV Screening Library” (2021).
Screen size: about 53,000 compounds; about 900 (1.7%) showed an effect of 50% or more. Only a selection was taken, and strong results are over-represented in it overall.

Each compound was assayed on Mycobacterium tuberculosis (assay: Cornell - Phenotypic assay to identify agents that inhibit growth of Mycobacterium tuberculosis). Details: 10 mM as filed; unlikely as a test dose.
Assay type: functional
Design: scale not given: direction of the effect not stated beside the values

Structure (SMILES)	Percent Effect
COCCN1CCC(Cc2cnc(-c3ccccc3C(=O)O)cn2)CC1	-34.65%
CN1C(=O)C2(CC(=O)Nc3c2cnn3C(C)(C)C)c2ccccc21 (stereo unspecified)	16.17%
CCN1CC(CN(C)c2cc(C)nc(N)n2)Oc2ccccc21 (stereo unspecified)	100.1%
O=c1c2ccccc2nc2n1C(CSc1ccc(Br)cc1)CN2 (stereo unspecified)	19.98%
CSCC[C@@H]1CN2CCC[C@H]2CN1Cc1cn(C)nc1C	-32.61%
Cc1ccc(N2C[C@H]3CCN(Cc4ccncc4)C[C@H]3C2)nn1.O=C(O)C(F)(F)F	-19.26%
O=C(Nc1cccc(F)c1)NC1CCN(Cc2ccncc2)CC1	26.05%
CC(=O)N1CCC(c2nccnc2Nc2ncc(C)s2)CC1	21.23%
O=S(=O)(NCC1COc2ccccc2C1)N1CCCC1 (stereo unspecified)	15.67%
CC(C)CCc1noc(C[S+]([O-])CC(=O)NCc2ccccc2)n1 (stereo unspecified)	-9.037%
C=C/C=c1\c(=C/C)oc2c(NCc3ccccc3)nc(C)nc12	70.49%
Cc1nc(Nc2cnccn2)cc(C2CCCN(C(C)C)C2)n1 (stereo unspecified)	-5.253%
CC(C)C[C@H](N)COc1cccc(F)c1Oc1ccc(Cl)cc1	107.4%
Oc1ccc(Cl)cc1CNCc1ccccc1C(F)(F)F	6.779%
CN1CCCC(c2cccc(-c3cccc(C(F)(F)F)c3)n2)C1 (stereo unspecified)	30.4%
COc1ccc(N2CCN(C(=O)COc3c(C)occc3=O)CC2)cc1	55.27%
CC(C)(C)NS(=O)(=O)c1cc(NC(=O)C2CC2)ccc1F	50.55%
CC(C)c1nc(C2CCCN2CCCc2nc3ccccc3o2)no1 (stereo unspecified)	73.44%
CC(C)n1nccc1CN1Cc2nccn2CC1c1ccccc1 (stereo unspecified)	55.64%
Cc1noc(NC(=O)c2ccc(Br)o2)n1	16.32%
CC(=O)N1CC(c2n[nH]c3ncccc23)C1	-13.82%
CCn1nc(C)cc1C(=O)N1C[C@@H]2C[C@@H](c3nnc(C)[nH]3)O[C@@H]2C1	-8.9%
Cc1cccc(CN2CCC3(CCC(C(=O)N(C)C)O3)CC2)n1 (stereo unspecified)	35.49%
NC(=O)c1ccc(NC(=O)Cn2cc(I)cn2)cc1	12.21%
CCC(NC(=O)Nc1ccc(OC)c(C)c1)c1noc(C)n1 (stereo unspecified)	-4.83%
CCC1c2cccn2CCN1C(=O)c1ccc2nonc2c1 (stereo unspecified)	10.7%

Structure (SMILES)	Percent Effect
CCn1ccnc1CN(C)C(C(=O)O)c1ccc(C(C)(C)C#N)cc1 (stereo unspecified)	-8.491%
CNC(=O)C1CN(C(=O)c2cccs2)CCN(S(C)(=O)=O)C1 (stereo unspecified)	18.15%
Cc1cnc(N2C[C@@H]3CN(C4CCOC4)CCC[C@]3(C(=O)O)C2)nc1.O=C(O)C(F)(F)F (stereo partly specified)	13.6%
COc1cc(N2C[C@H]3CN(Cc4ccccn4)C[C@H]3C2)ncn1.O=C(O)C(F)(F)F	8.566%
Clc1cc(CN2CCCN3CCCC3C2)c2ncccc2c1 (stereo unspecified)	58.38%
c1csc(N2CCCN(c3ncnc4sccc34)CC2)n1	9.712%
Cc1c(OCC(=O)NCc2ccccc2)c(=O)ccn1C	2.776%
CN(C)CCC1CCN(c2cc(N3CCCC3CO)ncn2)CC1 (stereo unspecified)	-19.44%
COCC(O)CN1CCC(=O)N(CC=C(C)C)Cc2ccccc21 (stereo unspecified)	-1.382%
OC1(CNCCc2csc(-c3cccnc3)n2)CCNC1 (stereo unspecified)	6.154%
CC(C)NC1CCN(CCc2ccc3c(c2)CCO3)CC1	56.74%
Cc1nccn1-c1nccnc1C1CCCN(C2CCCC2)C1 (stereo unspecified)	-26.29%
CN(C)C(=O)N1C[C@@H]2CC[C@H](C1)N(Cc1nnc(-c3ccco3)o1)C2	-11.16%
Cc1noc(COCC(=O)Nc2ccc(Br)c(C)n2)n1	11.41%
CCCc1noc(CN2CCCC2c2ccsc2)n1 (stereo unspecified)	52.86%
CC(C)c1ccc(CN2CCN(C(=O)c3cc(C4CC4)[nH]n3)CC2)cc1	-22.19%
CCCn1ncc(-c2ccnc(NC3CCSC3)n2)c1C (stereo unspecified)	-4.809%
COCc1nc(C(=O)N2CCCC(n3nc(C)cc3C)C2)cs1 (stereo unspecified)	-24.43%
Br.Cc1ccc(C(=O)CN(C2=NCCCCC2)c2ccccc2)cc1	29.09%
CCN1CC(C(=O)N(C)Cc2cc3cc(F)ccc3[nH]2)CC1=O (stereo unspecified)	42.66%
O=C(c1cc(COc2ccc3c(c2)OCO3)[nH]n1)N1CC=CC1CO (stereo unspecified)	46.2%
CC(C)NC(=O)C(C)NC(=O)N1CCN(c2ccc(Cl)cc2)CC1 (stereo unspecified)	-27.07%
CC(Cn1cc(Cl)cn1)C(=O)Nc1ccc(CN2CCCCCC2)cc1 (stereo unspecified)	-18.96%
c1ccc(C2CCCN(c3cncc(-n4cccn4)n3)CC2)cc1 (stereo unspecified)	42.47%
CS(=O)(=O)c1cccc(OCC(=O)N2CCCC2c2ccccc2Cl)c1 (stereo unspecified)	-2.872%
